Consider 40 compounds from PubChem BioAssay (EPA / NIEHS).

Results filed as inconclusive are left out. Activity calls are given as the source filed them. Rule for the calls: active = hit-call score of the fitted dose curve at least 0.9, where 1 is the maximum; inconclusive = response in the unintended direction; inactive = score below 0.9.

Nuclear receptor subfamily 1 group I member 2 (Homo sapiens), sequence (O75469 whole entry, looked up): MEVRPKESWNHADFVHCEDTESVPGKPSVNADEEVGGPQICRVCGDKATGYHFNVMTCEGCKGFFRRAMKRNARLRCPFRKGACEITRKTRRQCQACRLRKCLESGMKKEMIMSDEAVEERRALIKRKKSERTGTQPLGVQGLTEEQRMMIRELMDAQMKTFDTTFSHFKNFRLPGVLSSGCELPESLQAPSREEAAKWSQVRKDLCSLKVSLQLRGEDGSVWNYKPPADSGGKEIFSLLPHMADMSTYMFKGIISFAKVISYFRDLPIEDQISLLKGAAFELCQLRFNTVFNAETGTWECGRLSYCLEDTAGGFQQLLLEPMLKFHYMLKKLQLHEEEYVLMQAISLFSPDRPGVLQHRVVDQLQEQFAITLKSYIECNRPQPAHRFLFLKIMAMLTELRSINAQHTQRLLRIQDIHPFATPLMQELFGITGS

The target in this assay is Nuclear receptor subfamily 1 group I member 2 (Homo sapiens) (UniProt O75469). In words: ATG_PXR_TRANS: Attagene TRANS-FACTORIAL HepG2 Assay for human Pregnane X Receptor (PXR) (AID 2283008). As for the experimental part:
ATG_TRANS is a cell-based, multiplexed-readout assay that uses HepG2, a human liver cell line, with measurements taken at 24 hours after chemical dosing in a 24-well plate.ATG_PXR_TRANS is one of 30 assay component(s) measured or calculated from the ATG_TRANS assay. It is designed to make measurements of mRNA induction, a form of inducible reporter, as detected with fluorescence intensity signals by Reverse transcription polymerase chain reaction (RT-PCR) and Capillary electrophoresis technology.Data from the assay component ATG_PXR_TRANS was analyzed into 1 assay endpoint. This assay endpoint, ATG_PXR_TRANS, was analyzed in the positive analysis fitting direction relative to DMSO as the negative control and baseline of activity. Using a type of inducible reporter, measures of mRNA for gain-of-signal activity can be used to understand the reporter gene at the transcription factor-level as they relate to the gene NR1I2. Furthermore, this assay endpoint can be referred to as a primary readout, because this assay has produced multiple assay endpoints where this one serves a reporter gene function. To generalize the intended target to other relatable targets, this assay endpoint is annotated to the nuclear receptor intended target family, where the subfamily is non-steroidal.
Human liver HepG2 cells are transiently transfected with multiple reporter transcription units (MRTUs) in 6-well plates using FuGene 6 reagent (Roche; 3 ml FuGene/1 mg DNA). The MRTU constructs are regulated by a cis-regulating element (promoter). […] A major difference between the CIS and TRANS system is that in CIS activities of endogenous TFs are measured, whereas the TRANS assay evaluates changes in activities of exogenous, chimeric NR-Gal4 proteins. […] At the end of 24 hour incubation, total RNA was isolated using TriZol reagent (Invitrogen). The isolated RNA is then reverse-transcribed using oligo(dT) primer and Mo-MLV reverse transcriptase (Invitrogen) with DNAse I (Ambion) treatment for 30 min. The one-tenth of the produced cDNA was amplified by PCR using Taq DNA polymerase (Invitrogen) and two reporter sequence-specific primers. The PCR products were fluorescently labeled by primer extension with 6-arboxyfluorescein (6-FAM) 5'-labeled reporter sequence-specific primer (2 min at 95 C, 20 s at 68 C and 10 min at 72 C) and these products were digested with 5U of HpaI (New England Biolabs) for 2h at 37 C. The fragments were purified using Qiaquick PCR columns (Qiagen), analyzed on an ABI 3130xL genetic analyzer (Applied Biosystems) with peak positions identified by using a set of X-rhodamine (ROX)-labeled MapMarker1000 molecular weight standards (BioVentures). The raw capillary electrophoresis data was processed using Attagraph software (Attagene).
Take `O=c1oc(=O)c2cc3c(=O)oc(=O)c3cc12`: the compound was classed as inactive.

As to `Cc1ncc([N+](=O)[O-])n1C`, the call was inactive. The same measure, in the same setting: the value for `O=C1O[C@@H]2[C@@H](O)[C@H](O)O[C@@H]2[C@H]1O` was “inactive”; that for `OC1C(O)C(O)C(O)C(O)C1O` (stereo not given) was “inactive”; that for `COC(C)CCO` (stereo not given) was “inactive”. Consider `NC(=O)Nc1ccc(Cl)cc1`, for which the result was inactive. On the same count and under the same terms, the value for `COc1cc2ncnc(Nc3cccc(Cl)c3)c2cc1OC` was “inactive”.

Broadly, the AC50 is the midpoint of the concentration-response curve, whichever way the signal moves. In the case of `COc1ccc(Nc2ccccc2)c(C)c1`, the AC50 was 11.1 µM (active).

For `CC(C)c1cccc(O)c1`, the result was inactive.

With `CC(CN1c2ccccc2Sc2ccccc21)N(C)C` (stereo not given), the concentration at half-maximal activity (AC50) is 6.83 µM (active). With `COc1ccc(Cl)cc1C`, the call was inactive. Take `CC[C@]12CCCN3CCc4c(n(c5ccccc45)[C@@](O)(C(=O)OC)C1)[C@@H]32`: the AC50 was 2.99 µM (active).

With `CC(=O)[O][Al][O]C(C)=O`, the result was inactive. On to `CCCCNC(=O)NS(=O)(=O)c1ccc(C)cc1`, for which the call was inactive. Same read-out and setting: the value for `CCCC(C)C=O` (stereo not given) was “inactive”; that for `CCN(CC)c1ccc(C(=C2C=CC(=[N+](CC)CC)C=C2)c2ccc(S(=O)(=O)O)cc2S(=O)(=O)[O-])cc1` was “inactive”; that for `C=C(C)C(=O)NCCCN(C)C` was “inactive”.

`CN(C)CCCN`: the call was inactive.

In the case of `CCCCCCOC(=O)CCCCC`, the result was inactive.

Regarding `Nc1cc([N+](=O)[O-])ccc1O`, the compound was called inactive.

Take `Clc1ccc(Cl)c(Cl)c1Cl`: the compound was classed as inactive. The same measure, in the same setting: the value for `CC(C=O)Cc1ccc(C(C)C)cc1` (stereo not given) was “inactive”; that for `Cc1ccc2n[nH]nc2c1` was “inactive”. Still for that read-out and setting: the value for `CCCCCCOC(=O)CC` was “inactive”; that for `C=C(C)[C@@H]1CCC2=CC(=O)C[C@@H](C)[C@]2(C)C1` was “inactive”. For the compound `O=[N+]([O-])c1ccc(Nc2ccc(Nc3ccccc3)c(S(=O)(=O)O)c2)c([N+](=O)[O-])c1`, the concentration at half-maximal activity (AC50) was 22.9 µM (active). As to `CCCC1CCC(=O)O1` (stereo not given), the compound was classed as inactive. Same read-out and setting: the value for `C[C@H]1C[C@H]2[C@@H]3CCC4=CC(=O)C=C[C@]4(C)[C@@]3(F)[C@@H](O)C[C@]2(C)[C@@]1(O)C(=O)COP(=O)(O)O` was “inactive”. For the compound `CN(CCOc1ccc(CC2SC(=O)NC2=O)cc1)c1ccccn1` (stereo not given), the AC50 was 5.11 µM (active). On to `CCCCCOC(=O)CCC`, for which the compound was classed as inactive.

As to `CCCc1c(OCCCOc2ccc(OCC(=O)O)cc2)ccc(C(C)=O)c1O`, the AC50 was 26.6 µM (active).

As to `O=C(O)Cc1cccc2ccccc12`, the compound was called inactive.

In the case of `O=C1OC2(c3cc(Br)c(O)c(Br)c3Oc3c2cc(Br)c(O)c3Br)c2c(Cl)c(Cl)c(Cl)c(Cl)c21`, the concentration at half-maximal activity (AC50) is 4.84 µM (active). As to `CC(C)(C)c1n[nH]c(=S)n(N)c1=O`, the compound was classed as inactive. For `COCCCOc1ccnc(CS(=O)c2nc3ccccc3[nH]2)c1C` (stereo not given), the AC50 was 4.77 µM (active). Same read-out and setting: the value for `Cc1cc(C2(c3cc(C)c(O)cc3C)OS(=O)(=O)c3ccccc32)c(C)cc1O` was 32.7 µM (active). Turning to `CC(=O)OCCC(C)CC(C)(C)C` (stereo not given), the outcome was inactive. In the case of `CCCCCC(=O)OCCc1ccccc1`, the compound was classed as inactive. Same read-out and setting: the value for `CC(C)(COC(=O)c1ccccc1)COC(=O)c1ccccc1` was “inactive”. For `C=CC(=O)OCC(O)COc1ccccc1` (stereo not given), the AC50 was 61 µM (active).
